Laboratory results taken from PubChem BioAssay (NCATS).
Records with an inconclusive call do not appear. The source made the active and inactive calls. Unless noted, calls come from the whole dose curve; as a rule, active = well fitted curve in the direction sought with a large enough effect; inconclusive = small, poorly fitted or top-dose-only effect, or another doubt; inactive = no such curve, though single readings can be large; an effect the other way counts as inactive or inconclusive.

Columns and labels:
[1] = target: Endonuclease 4 (Escherichia coli (strain K12)) (UniProt P0A6C1); assay: Counterscreen for APE1 Inhibitors: qHTS Validation Assay for Inhibitors of Endonuclease IV (AID 1708); note: % is set by controls: 0 for no effect and ±100 for the full control effect
Method in brief: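 2 nM enzyme was preincubated with compounds for 15 min at room temperature in 50 mM Tris-HCl pH 7.5, 50 mM NaCl, 2 mM MgCl2, 1 mM DTT, 0.01% Tween-20. 50 nM THF-abasic TAMRA/BHQ-2 duplex substrate started the reaction.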

[2] = qHTS for differential inhibitors of proliferation of Plasmodium falciparum line 7G8 (AID 1815);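 note: parasite growth measured after three days of incubation; plate controls were vehicle wells for no effect and reference inhibitor wells for full effect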
[3] = qHTS for differential inhibitors of proliferation of Plasmodium falciparum line GB4 (AID 1816); conditions: Potency: Plasmodium falciparum GB4 proliferation inhibition;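 note: parasite growth measured after 72 h incubation; 0% = vehicle DMSO and -100% = reference inhibitor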
[4] = qHTS for differential inhibitors of proliferation of Plasmodium falciparum line 3D7 (AID 1876);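 note: parasite growth measured after three days of culture; 0% = vehicle wells and -100% = reference inhibitor wells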
[5] = qHTS for differential inhibitors of proliferation of Plasmodium falciparum line D10 (AID 1877);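 note: parasites grown with compound for 72 h before DNA staining; plate controls were vehicle wells for no effect and reference inhibitor wells for full effect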
[6] = qHTS for differential inhibitors of proliferation of Plasmodium falciparum line Dd2 (AID 1882); conditions: Potency: Plasmodium falciparum Dd2 proliferation inhibition;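 note: series mostly up to about 29 µM; compound exposure of 72 h on infected erythrocytes; plate controls were DMSO vehicle for no effect and 0.29 µM artemisinin for full effect; nearly all actives have a fitted effect of over 65% in size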
Method in brief: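 SYBR Green I DNA fluorescence read-out, ex 485/em 535 nm. Signals were normalized to 0.29 uM artemisinin and DMSO wells, then corrected using vehicle-only plates flanking each stack. Parasite growth ran 72 h in erythrocytes before lysis.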

[7] = qHTS for differential inhibitors of proliferation of Plasmodium falciparum line W2 (AID 1883); conditions: Potency: Plasmodium falciparum W2 proliferation inhibition;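 note: parasites grown with compound for 72 h before lysis and staining; 0% = vehicle wells and -100% = control inhibitor wells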
[8] = qHTS for differential inhibitors of proliferation of Plasmodium falciparum line HB3 (AID 1886); conditions: Potency: Plasmodium falciparum HB3 proliferation inhibition;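 note: parasites grown with compound for 72 h before SYBR Green readout; plate controls were vehicle for no effect and reference inhibitor for full effect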
[9] = qHTS Assay for Modulators of Human Peripheral Myelin Protein 22 (PMP22) Expression/Activity (AID 1967; active = well fitted curve in the direction sought with a large enough effect in the signal ratio; the % refers to the signal ratio;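 note: 0% = untreated cells and 100% end not stated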)
Method in brief: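 Luminescence ratio of Pmp22 promoter-driven green luciferase to EF-alpha-driven red luciferase, in engineered mouse MSC80 Schwann cells, served as read-out. Compounds were incubated 24h; untreated cells defined 0% Activity; curves were classified by r2, magnitude and activity.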

[10] = target: ATP-dependent DNA helicase Q1 (Homo sapiens) (UniProt P46063); assay: qHTS Validation Assay for Inhibitors of RecQ-Like Dna Helicase 1 (RECQ1) (AID 2353);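 note: plate controls were DMSO vehicle for no effect and enzyme-free control for full effect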
Chain of ATP-dependent DNA helicase Q1 (Homo sapiens) (P46063 whole entry, looked up): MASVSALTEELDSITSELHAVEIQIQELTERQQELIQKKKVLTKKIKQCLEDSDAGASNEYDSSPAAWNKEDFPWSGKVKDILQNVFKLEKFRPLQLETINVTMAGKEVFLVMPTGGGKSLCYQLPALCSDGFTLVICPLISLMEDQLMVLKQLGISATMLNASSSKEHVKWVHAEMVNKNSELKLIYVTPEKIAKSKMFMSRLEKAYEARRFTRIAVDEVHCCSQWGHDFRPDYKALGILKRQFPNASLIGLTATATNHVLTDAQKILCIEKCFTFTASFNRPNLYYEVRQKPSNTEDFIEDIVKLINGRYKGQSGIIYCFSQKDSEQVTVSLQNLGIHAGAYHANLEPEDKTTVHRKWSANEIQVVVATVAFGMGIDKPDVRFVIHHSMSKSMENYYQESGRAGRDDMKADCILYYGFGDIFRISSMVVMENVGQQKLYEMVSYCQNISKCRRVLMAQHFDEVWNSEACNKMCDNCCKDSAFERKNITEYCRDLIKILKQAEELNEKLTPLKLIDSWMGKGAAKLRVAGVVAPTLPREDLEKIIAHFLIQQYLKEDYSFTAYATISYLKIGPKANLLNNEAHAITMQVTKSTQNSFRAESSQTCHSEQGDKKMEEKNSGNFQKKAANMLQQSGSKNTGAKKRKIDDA
Method in brief: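 50 nM RECQ1T1 preincubated 15 min with compound in Tris pH 8.0 buffer with MgCl2, DTT, Tween-20 and 2.5 ug/ml poly(dI-dC); started with 200 nM TAMRA/BHQ-2 forked duplex and 2 mM ATP. Unwinding read as fluorescence (525/598 nm), two reads 2 h apart.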

[11] = Validation screen for small molecules that induce DNA re-replication in MCF 10A normal breast cells (AID 463097); note: 0% is about no effect; nearly all actives have a fitted effect of over 60% in size
Method in brief: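 Image-based qHTS: normal breast cells are incubated with compound for 48 hr, stained with Hoechst, and scanned for total nuclear fluorescence. Compounds raising the fraction of nuclei with elevated DNA content count as re-replication inducers.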

[12] = Quantitative high throughput screen for delayed death inhibitors of the malarial parasite plastid, 96 hour incubation (AID 488745); note: series mostly up to about 29 µM; % is set by controls: 0 for no effect and ±100 for the full control effect; nearly all actives have a fitted effect of over 70% in size
Method in brief: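 P. falciparum carrying an integrated firefly luciferase reporter, grown in erythrocytes (2% hematocrit, 0.1% parasitemia final) in RPMI 1640/0.5% Albumax, was exposed to compound for 96 h (two generations) at 37 C, 5% CO2. Luminescence decrease indicated growth inhibition.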

[13] = Quantitative high throughput screen for delayed death inhibitors of the malarial parasite plastid, 48 hour incubation (AID 488752); note: % is set by controls: 0 for no effect and ±100 for the full control effect; nearly all actives have a fitted effect of over 65% in size
Method in brief: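 Erythrocytes infected with P. falciparum carrying an integrated firefly luciferase reporter (2% hematocrit, 0.1% parasitemia final) were exposed to compounds in RPMI 1640/0.5% Albumax for 48 h at 37 C, 5% CO2. Growth inhibition was scored as reduced luminescence.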

[14] = target: M-phase phosphoprotein 8 (Homo sapiens) (UniProt Q99549); assay: qHTS Validation Assay for Inhibitors for MPP8 Chromodomain Interactions with Methylated Histone Tails (AID 488949);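 note: 50 nM MPP8 with 50 nM peptide preformed then compounds added for 30 min; AlphaScreen signal from MPP8 chromodomain bound to biotinylated H3K9me3 peptide; top concentration of the series differs between compounds; % is set by controls: 0 for no effect and ±100 for the full control effect; nearly all actives have a fitted effect of over 55% in size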
Chain of M-phase phosphoprotein 8 (Homo sapiens) (Q99549 whole entry, looked up): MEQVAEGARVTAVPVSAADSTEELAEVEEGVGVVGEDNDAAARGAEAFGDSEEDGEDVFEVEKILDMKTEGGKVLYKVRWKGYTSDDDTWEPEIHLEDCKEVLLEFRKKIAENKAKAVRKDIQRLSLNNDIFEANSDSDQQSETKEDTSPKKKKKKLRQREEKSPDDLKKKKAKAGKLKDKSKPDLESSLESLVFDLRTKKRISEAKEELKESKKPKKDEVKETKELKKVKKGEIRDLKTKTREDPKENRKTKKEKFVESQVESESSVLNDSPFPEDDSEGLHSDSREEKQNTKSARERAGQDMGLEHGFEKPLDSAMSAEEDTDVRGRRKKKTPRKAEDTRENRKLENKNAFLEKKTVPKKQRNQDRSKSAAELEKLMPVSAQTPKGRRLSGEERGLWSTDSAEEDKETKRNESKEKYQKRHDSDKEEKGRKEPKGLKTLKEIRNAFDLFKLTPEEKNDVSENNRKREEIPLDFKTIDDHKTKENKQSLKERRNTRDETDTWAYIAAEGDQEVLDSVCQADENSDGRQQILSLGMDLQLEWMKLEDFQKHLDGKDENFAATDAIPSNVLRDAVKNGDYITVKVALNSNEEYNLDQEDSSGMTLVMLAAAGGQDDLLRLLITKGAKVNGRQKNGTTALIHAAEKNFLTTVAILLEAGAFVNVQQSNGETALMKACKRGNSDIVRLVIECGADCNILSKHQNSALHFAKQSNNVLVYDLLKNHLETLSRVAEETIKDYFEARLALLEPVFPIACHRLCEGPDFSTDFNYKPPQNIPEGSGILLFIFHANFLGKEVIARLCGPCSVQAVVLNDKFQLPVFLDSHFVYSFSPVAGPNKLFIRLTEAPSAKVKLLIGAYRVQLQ
Method in brief: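 50 nM MPP8 + 50 nM b-H3K9me3 peptide, PBS pH 7.4/0.01% Tween-20, 30 min RT; + cpd 30 min RT; + AlphaScreen donor/Ni-chelate acceptor beads 10 ug/mL final, 30 min dark; luminescence read.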

[15] = target: Thyrotropin receptor (Homo sapiens) (UniProt P16473); assay: qHTS Assay for Antagonists of the Thyroid Stimulating Hormone Receptor (AID 488980); note: series mostly up to about 58 µM; 0% is about no effect
Chain of Thyrotropin receptor (Homo sapiens) (P16473 whole entry, looked up): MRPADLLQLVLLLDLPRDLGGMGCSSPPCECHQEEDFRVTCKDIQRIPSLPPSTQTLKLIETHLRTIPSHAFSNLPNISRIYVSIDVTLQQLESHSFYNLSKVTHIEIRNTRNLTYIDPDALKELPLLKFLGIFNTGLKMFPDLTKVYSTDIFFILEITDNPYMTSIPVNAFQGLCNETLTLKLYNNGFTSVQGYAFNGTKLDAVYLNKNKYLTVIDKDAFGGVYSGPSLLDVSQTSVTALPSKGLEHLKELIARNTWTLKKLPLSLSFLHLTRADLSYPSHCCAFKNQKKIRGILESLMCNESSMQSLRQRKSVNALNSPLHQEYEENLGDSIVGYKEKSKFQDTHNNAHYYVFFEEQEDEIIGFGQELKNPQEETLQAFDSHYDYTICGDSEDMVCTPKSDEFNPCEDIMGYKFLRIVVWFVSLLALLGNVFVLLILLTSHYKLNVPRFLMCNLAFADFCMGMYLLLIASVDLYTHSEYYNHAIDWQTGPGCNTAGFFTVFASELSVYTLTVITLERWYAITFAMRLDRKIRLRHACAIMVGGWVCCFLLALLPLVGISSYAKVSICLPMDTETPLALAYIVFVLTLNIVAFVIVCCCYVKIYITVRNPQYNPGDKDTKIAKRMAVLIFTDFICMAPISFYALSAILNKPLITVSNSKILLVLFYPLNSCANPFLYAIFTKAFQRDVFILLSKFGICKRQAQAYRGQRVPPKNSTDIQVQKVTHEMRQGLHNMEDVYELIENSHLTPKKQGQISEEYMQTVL
Method in brief: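 Readout is cAMP by HTRF competition between cellular cAMP and cAMP-d2 for a cryptate-labelled antibody. Antagonism was assessed in TSHR-transfected HEK293 cells stimulated with 4 nM TSH (EC80, final) in the presence of RO 20-1724.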

[16] = target: Thyrotropin-releasing hormone receptor (Homo sapiens) (UniProt P34981); assay: qHTS for Small Molecule Agonists and Allosteric Enhancers of Human TRH Receptor: Validation Screen for Agonists (AID 493127;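 active = calcium activation more than 3 SD above the typical response in the agonist read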;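 note: intracellular calcium rise by fluo-8 fluorescence before TRH EC20 addition; 0% is about no effect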); conditions: TRH receptor agonist cell assay; at 2 µM; hits give high values
Chain of Thyrotropin-releasing hormone receptor (Homo sapiens) (P34981 whole entry, looked up): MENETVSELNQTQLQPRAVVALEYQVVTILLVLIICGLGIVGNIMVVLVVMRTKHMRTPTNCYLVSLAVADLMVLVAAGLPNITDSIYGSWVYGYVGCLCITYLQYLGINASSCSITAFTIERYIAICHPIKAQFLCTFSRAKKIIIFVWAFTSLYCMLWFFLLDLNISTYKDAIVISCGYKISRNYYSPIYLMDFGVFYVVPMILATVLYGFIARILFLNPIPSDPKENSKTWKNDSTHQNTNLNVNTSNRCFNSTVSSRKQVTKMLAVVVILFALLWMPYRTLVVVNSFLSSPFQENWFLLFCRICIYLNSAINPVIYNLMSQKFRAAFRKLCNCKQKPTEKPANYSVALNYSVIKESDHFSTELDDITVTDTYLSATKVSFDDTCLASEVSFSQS
Method in brief: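 TRHR-expressing cells were plated overnight in serum-containing medium, then loaded with fluo-8 calcium dye at room temperature for 30 min–1.5 h. After a 10 s baseline, compound was pin-transferred and calcium fluorescence (ex 480/em 530) read kinetically for agonist response.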

[17] = target: Galactokinase (Homo sapiens) (UniProt P51570); assay: qHTS Validation Assay for Inhibitors of Human Galactokinase (GALK) (AID 493189); note: 0% is about no effect
Chain of Galactokinase (Homo sapiens) (P51570 whole entry, looked up): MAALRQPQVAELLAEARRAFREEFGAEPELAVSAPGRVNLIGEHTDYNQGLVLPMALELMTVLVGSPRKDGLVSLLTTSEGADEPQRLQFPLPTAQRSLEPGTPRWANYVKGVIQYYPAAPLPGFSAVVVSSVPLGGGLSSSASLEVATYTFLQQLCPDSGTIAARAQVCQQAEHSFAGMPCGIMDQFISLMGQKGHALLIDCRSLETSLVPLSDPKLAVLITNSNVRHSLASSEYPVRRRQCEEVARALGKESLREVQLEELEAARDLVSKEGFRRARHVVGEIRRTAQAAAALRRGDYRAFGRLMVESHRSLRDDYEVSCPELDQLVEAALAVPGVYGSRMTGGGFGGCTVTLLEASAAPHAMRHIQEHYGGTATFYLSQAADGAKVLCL
Method in brief: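 5 nM GALK / 100 uM galactose / 35 uM ATP, 20 mM HEPES pH8.0, 5 mM MgCl2, 60 mM NaCl, 1 mM DTT, 0.01% BSA (final). RT 1 h; Kinase-Glo Plus luminescence.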

[18] = Validation screen for small molecules that induce DNA re-replication in SW480 colon adenocarcinoma cells (AID 504364); note: 0% is about no effect
Method in brief: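 SW480 cells seeded at 250 per well were exposed to compound or DMSO for 48 hr at 37 C, 5% CO2, then stained with Hoechst for 40 min. DNA content per nucleus was imaged (405 nm ex, 500-530 nm em).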

[19] = target: Voltage-gated inwardly rectifying potassium channel KCNH2 (Homo sapiens) (UniProt Q12809); assay: qHTS Assay for Small Molecule Inhibitors of the Human hERG Channel Activity (AID 588834);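 note: top concentration of the series differs between compounds; % is set by controls: 0 for no effect and ±100 for the full control effect; lower thallium flux fluorescence means stronger hERG block; nearly all actives have a fitted effect of over 50% in size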
Chain of Voltage-gated inwardly rectifying potassium channel KCNH2 (Homo sapiens) (Q12809 whole entry, looked up): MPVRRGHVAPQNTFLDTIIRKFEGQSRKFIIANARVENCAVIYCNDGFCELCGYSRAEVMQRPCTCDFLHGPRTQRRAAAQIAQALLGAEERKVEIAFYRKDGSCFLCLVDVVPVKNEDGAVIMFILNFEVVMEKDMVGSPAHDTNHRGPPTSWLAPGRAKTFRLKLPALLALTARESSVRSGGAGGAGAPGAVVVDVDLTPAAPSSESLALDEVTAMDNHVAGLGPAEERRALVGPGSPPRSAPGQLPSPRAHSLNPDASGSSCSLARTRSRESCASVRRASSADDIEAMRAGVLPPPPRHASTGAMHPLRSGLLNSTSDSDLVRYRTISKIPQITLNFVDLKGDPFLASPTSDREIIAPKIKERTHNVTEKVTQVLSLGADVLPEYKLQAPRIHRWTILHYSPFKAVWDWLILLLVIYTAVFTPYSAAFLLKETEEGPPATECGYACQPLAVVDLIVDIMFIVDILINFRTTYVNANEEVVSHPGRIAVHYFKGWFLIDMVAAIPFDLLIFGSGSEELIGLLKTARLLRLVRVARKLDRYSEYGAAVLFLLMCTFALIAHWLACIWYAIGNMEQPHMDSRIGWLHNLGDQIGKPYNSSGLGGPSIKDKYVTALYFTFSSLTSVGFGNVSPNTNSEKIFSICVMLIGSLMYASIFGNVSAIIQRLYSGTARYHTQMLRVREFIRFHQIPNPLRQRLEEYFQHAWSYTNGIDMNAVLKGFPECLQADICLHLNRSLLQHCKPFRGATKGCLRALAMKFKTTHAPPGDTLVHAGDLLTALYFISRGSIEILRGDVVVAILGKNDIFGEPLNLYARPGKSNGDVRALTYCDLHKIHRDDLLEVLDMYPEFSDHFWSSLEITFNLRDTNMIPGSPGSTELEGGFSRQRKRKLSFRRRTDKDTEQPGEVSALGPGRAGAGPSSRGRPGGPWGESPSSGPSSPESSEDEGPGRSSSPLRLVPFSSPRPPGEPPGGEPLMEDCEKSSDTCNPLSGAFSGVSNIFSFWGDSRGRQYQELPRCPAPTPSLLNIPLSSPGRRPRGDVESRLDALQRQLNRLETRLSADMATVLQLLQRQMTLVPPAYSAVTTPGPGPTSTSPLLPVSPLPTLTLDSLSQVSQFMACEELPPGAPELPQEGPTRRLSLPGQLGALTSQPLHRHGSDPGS
Method in brief: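 hERG-BacMam U2OS, 2000 cells/well; 0.7X FluxOR loading 1 hr RT dark; cpd ~10 min 37 °C; stim buffer; FDSS fluorescence 2 min @ 1 s; AC50 Hill fit.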

[20] = tested on: Zika virus NS2B-NS3 protease; assay: Primary screen GU AMC qHTS for Zika virus inhibitors (AID 1347154);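 note: 0% = no-inhibitor control and -100% = no-enzyme control; nearly all actives have a fitted effect of over 70% in size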
Method in brief: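 Unlinked Zika NS2B hydrophilic domain/NS3 protease domain noncovalent complex (25 nM final) in 10 mM Tris-HCl pH 8.0, 0.01% Tween 20, with AMC peptide substrate. Fluorescence (ex 340, em 450 nm) change over 15 min, room temperature; percent inhibition fitted to 4-parameter Hill equation.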

Cc1cccc(C)c1NC(=O)C[N+](C)(C)C
inactive: Potency [1] | Potency [2] | Potency [3] | Potency [4] | Potency [5] | Potency [6] | Potency [7] | Potency [8] | outcome [9] | Potency [10] | Potency [11] | Potency [12] | Potency [13] | Potency [14] | outcome [15] | activation [16] -0.0625% | outcome [17] | outcome [18] | Potency [19] | Potency [20]
